Values without a mark were called inactive.
target: T1, VCPIP1 (UniProt Q96JH7); assay: log2 ratio of Biotin-Ahx-Ub-VS probe labelling (fragment/DMSO); higher = less target engagement (more negative = stronger competition), active = hit call of the paper (q ≤ 0.05, log2 ratio ≤ -1); details: compound concentration: 200 uM; treatment time: 3 h
T1 sequence (whole entry): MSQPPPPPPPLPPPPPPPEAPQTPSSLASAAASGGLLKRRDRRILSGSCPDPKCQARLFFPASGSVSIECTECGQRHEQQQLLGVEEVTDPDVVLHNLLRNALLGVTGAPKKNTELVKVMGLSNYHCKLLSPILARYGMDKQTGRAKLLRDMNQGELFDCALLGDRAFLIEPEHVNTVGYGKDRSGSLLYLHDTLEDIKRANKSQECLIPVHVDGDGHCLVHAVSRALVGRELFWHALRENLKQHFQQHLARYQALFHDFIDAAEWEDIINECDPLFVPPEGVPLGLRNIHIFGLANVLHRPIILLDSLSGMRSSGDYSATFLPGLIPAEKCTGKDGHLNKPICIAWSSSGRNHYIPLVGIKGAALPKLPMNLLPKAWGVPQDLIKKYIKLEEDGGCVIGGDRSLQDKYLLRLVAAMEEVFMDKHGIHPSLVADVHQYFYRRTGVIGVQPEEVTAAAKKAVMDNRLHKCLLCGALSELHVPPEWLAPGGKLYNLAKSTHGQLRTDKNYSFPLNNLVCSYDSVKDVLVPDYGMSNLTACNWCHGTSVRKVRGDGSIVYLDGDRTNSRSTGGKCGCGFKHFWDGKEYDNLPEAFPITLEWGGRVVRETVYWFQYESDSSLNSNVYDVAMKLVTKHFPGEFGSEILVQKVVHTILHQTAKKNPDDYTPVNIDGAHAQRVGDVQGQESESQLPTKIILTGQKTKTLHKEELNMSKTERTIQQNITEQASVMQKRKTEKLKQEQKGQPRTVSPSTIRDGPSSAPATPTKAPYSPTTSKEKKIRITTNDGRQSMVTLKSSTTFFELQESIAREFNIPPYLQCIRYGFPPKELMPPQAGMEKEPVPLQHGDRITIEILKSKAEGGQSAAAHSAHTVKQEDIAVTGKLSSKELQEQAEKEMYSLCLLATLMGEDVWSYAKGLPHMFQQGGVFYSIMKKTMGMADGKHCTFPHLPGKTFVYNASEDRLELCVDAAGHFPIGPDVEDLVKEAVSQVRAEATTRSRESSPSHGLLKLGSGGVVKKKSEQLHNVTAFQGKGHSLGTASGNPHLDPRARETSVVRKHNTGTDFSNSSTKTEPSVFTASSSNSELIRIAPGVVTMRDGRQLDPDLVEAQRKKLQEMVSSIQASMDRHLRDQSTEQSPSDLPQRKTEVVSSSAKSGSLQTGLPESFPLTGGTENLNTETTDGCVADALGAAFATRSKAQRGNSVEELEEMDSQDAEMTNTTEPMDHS
Procedure: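 Competitive ABPP in HEK293T cell lysate. Lysates were treated with each chloroacetamide fragment at 200 µM for 3 h, then with Biotin-Ahx-Ub-VS (0.5 µM, 1 h), NeutrAvidin-enriched and analysed by diaPASEF LC-MS/MS. Protein LFQ was median-normalised; average log2 ratio is fragment/DMSO from an unpaired t-test (n=3 treated, n=44 DMSO). Hits: q ≤ 0.05, log2 ratio ≤ -1, unique peptides ≥ 2.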

SMILES	log2 ratio of Biotin-Ahx-Ub-VS probe labelling
Cl.O=C(CCl)N1CCN(Cc2ccccc2)CC1	-0.476
Cc1cc(NC(=O)CCl)n(-c2ccccc2)n1	-0.6
O=C(CCl)Nc1cccc(NC(=O)c2ccccc2)c1	-2.42 (active)
NS(=O)(=O)c1ccc(Cl)c(NC(=O)CCl)c1	-2.53 (active)
Cc1c(NC(=O)CCl)c(=O)n(-c2ccccc2)n1C	-0.255
NC(=O)C1CCCN(C(=O)CCl)C1 (stereo not given)	-0.167
O=C(CCl)Nc1cc(Cl)ccc1-n1cncn1	-1.26 (active)
O=C(CCl)N1CCC(C(O)c2ccc(F)cc2)CC1 (stereo not given)	-0.764
Cc1cccc2nc(CCNC(=O)CCl)cn12.Cl	-1.77 (active)
Cc1noc(N2CCN(C(=O)CCl)CC2)n1.Cl	0.15
O=C(CCl)N1CCN(C(=O)N2CCCCC2)CC1	-0.906
O=C(CCl)N1CCOCC1C1CC1 (stereo not given)	-0.493
Cc1cccc(NC(=O)CCl)c1C	-0.666
Cc1ccccc1OCC(=O)N1CCN(C(=O)CCl)CC1	-1.16 (active)
Cc1conc1C1CN(C(=O)CCl)C1	-0.949
O=C(O)C1Cc2ccccc2CN1C(=O)CCl (stereo not given)	-0.368
O=C(CCl)N[C@H]1CC[C@@H](CO)CC1	-1.4 (active)
Cl.O=C(CCl)N1CCC(Cc2nccs2)C1 (stereo not given)	-2.29 (active)
O=C(CCl)NCCc1cccc2ccccc12	-1.04 (active)
Cc1noc(C)c1CNC(=O)CCl	-1.8 (active)

SMILES	log2 ratio of Biotin-Ahx-Ub-VS probe labelling
O=C(CCl)N1c2ccccc2NC(=O)C12CCCC2	-0.744
O=C(CCl)N1CCC(O)(Cc2ccc(F)cc2)C1 (stereo not given)	-2.24 (active)
CN(CCC(O)c1ccc(Br)cc1)C(=O)CCl (stereo not given)	-2.63 (active)
NC(=O)C1CCCCN1C(=O)CCl (stereo not given)	-0.253
O=C(CCl)N1CCOC(CCc2ccccc2)C1 (stereo not given)	-2.79 (active)
Cc1ccc(C(=O)NCCNC(=O)CCl)cc1	-2.4 (active)
Cc1n[nH]c2c1CN(C(=O)CCl)CC2	-1.02 (active)
Cl.O=C(CN1CCN(C(=O)CCl)CC1)Nc1ccc(F)cc1	-0.257
O=C(CCl)N1CCN2C(=O)CCC2C1 (stereo not given)	-0.0347
CNC(=O)C1CCN(C(=O)CCl)CC1	-0.28
Cl.Cn1ncc2c1CCCC2NC(=O)CCl (stereo not given)	-1.7 (active)
CC1(NC(=O)CCl)CCS(=O)(=O)C1 (stereo not given)	-0.848
CCc1c[nH]c(CNC(=O)CCl)n1.Cl	-0.554
CC(=O)C1CCCCN1C(=O)CCl (stereo not given)	-0.0774
Cc1nc(CC2CCN(C(=O)CCl)CC2)no1	-0.733
O=C(CCl)N1CCCC1c1ccsc1 (stereo not given)	-1.07 (active)
O=C(CCl)Nc1nnc(CC(F)(F)F)o1	-0.723
O=C(CCl)N1CCc2nc[nH]c2C1c1ccc(Cl)cc1 (stereo not given)	-1.07 (active)
CC1CCc2onc(CNC(=O)CCl)c2C1 (stereo not given)	-1.39 (active)
O=C(CCl)N1CCc2sccc2C1	-0.819

Source: the supplement of paper PMC11732987, “Enantioselective OTUD7B fragment discovery through chemoproteomics screening and high-throughput optimisation” (Communications Chemistry, 2025)
